“And” between values parts separate entries of the source, which are not always exact repeats. Equal entries are not always repeated. This is part of a sample that, as a whole, favours compounds with a hit. Of some 83,000 tested, about 20% had one in any assay.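 Percent growth is the endpoint: 0 to 100 indicates growth inhibition (40 means 60% inhibition), 0 means no net growth, and negative values indicate cell death.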 The source made the active and inactive calls. The calls were made as follows: active = growth percent below 10; inactive = the rest.
How the values were obtained:
Assay in all cases: NCI-60 one-dose screen, 48 h (100 = growth as untreated, 0 = no growth, -100 = all killed)
Conditions in all cases: 10 µM unless noted
[1] = test system: HCT-15 colon
[2] = test system: HT29 colon
[3] = test system: SNB-75 CNS
[4] = test system: SNB-19 CNS
[5] = test system: U251 CNS
[6] = test system: PC-3 prostate
[7] = test system: SK-MEL-5 melanoma
[8] = test system: UACC-62 melanoma
[9] = test system: LOX IMVI melanoma
[10] = test system: SK-MEL-28 melanoma

Row | SMILES | growth [1] | growth [2] | growth [3] | growth [4] | growth [5] | growth [6] | growth [7] | growth [8] | growth [9] | growth [10]
1 | Cc1ccc(-c2noc(CC(=O)c3ccc([N+](=O)[O-])cc3)n2)cc1 | 98.3% (inactive) | 101% (inactive) | 94.6% (inactive) | 106% (inactive) | 96.8% (inactive) | 98.6% (inactive) | 91.6% (inactive) | 91.1% (inactive) | 89.5% (inactive) | 105% (inactive)
2 | CO/N=C/C=C\C(=O)N/C=C/C[C@H]1/C=C/[C@H](O)/C=C\C=C\c2cccc(O)c2C(=O)O1 | 11.9% (inactive) and 16.7% (inactive) | 9.82% (active) and 7.92% (active) | 25.2% (inactive) and -14.6% (active) | 68.3% (inactive) and 56.7% (inactive) | 33.3% (inactive) and 32.2% (inactive) | 37.5% (inactive) and 25.3% (inactive) | -70.6% (active) and -68.6% (active) | -1.1% (active) and -43.6% (active) | -45.7% (active) and -73.7% (active) | 32.1% (inactive)
3 | O=C(Nc1ccc(Br)cc1)c1cc(Br)ccc1O | 15.2% (inactive) and 15.6% (inactive) | 92.1% (inactive) and 36.7% (inactive) | -10.1% (active) and 49.2% (inactive) | 22.1% (inactive) and 23.1% (inactive) | 15.4% (inactive) and 10.2% (inactive) | 5.68% (active) and 3.31% (active) | -65.5% (active) and -83.1% (active) | 3.77% (active) and -27.9% (active) | 2.39% (active) and 8.77% (active) | 27% (inactive) and 16.4% (inactive)
4 | Oc1ccccc1C=NCC1CCC(CN=Cc2ccccc2O)CC1 (stereo not given) | 7.98% (active) | 17.1% (inactive) | 101% (inactive) | 94.6% (inactive) | 78.4% (inactive) | 77.8% (inactive) | 92.8% (inactive) | 88.7% (inactive) | 80.2% (inactive) | 128% (inactive)
5 | CCCCCCCCCCCCOc1ccccc1C=O | 101% (inactive) | 96.7% (inactive) | 80.6% (inactive) | 98.4% (inactive) | 87.4% (inactive) | 108% (inactive) | 101% (inactive) | 102% (inactive) | 90.1% (inactive) | 106% (inactive)
6 | Cc1ccc(S(=O)(=O)Nc2ccc3cc([N+](=O)[O-])ccc3c2[N+](=O)[O-])cc1 | 71% (inactive) and 94.2% (inactive) | 93.3% (inactive) and 114% (inactive) | 80% (inactive) and 106% (inactive) | 85.6% (inactive) and 96.2% (inactive) | 82.1% (inactive) and 88.2% (inactive) | 71.7% (inactive) and 73.4% (inactive) | 86.1% (inactive) | 44% (inactive) and 69.1% (inactive) | 82% (inactive) and 97.3% (inactive) | 89.7% (inactive) and 115% (inactive)
7 | CCOc1ccc(Nc2c3ccccc3nc3ccccc23)cc1 | 91.1% (inactive) and 17.4% (inactive) and 22% (inactive) | 98% (inactive) and 4.3% (active) and 10.5% (inactive) | 77.1% (inactive) and 38.2% (inactive) and 21.5% (inactive) | 91.1% (inactive) and 44.3% (inactive) and 35.2% (inactive) | 86% (inactive) and 21.4% (inactive) and 28.1% (inactive) | 90.6% (inactive) and 25.6% (inactive) and 39.5% (inactive) | 80.6% (inactive) and -65.9% (active) and 0.799% (active) | 84.8% (inactive) and 18.9% (inactive) and 31.8% (inactive) | 94.5% (inactive) and 3.66% (active) and 11.5% (inactive) | 106% (inactive) and 46.8% (inactive) and 66.1% (inactive)
8 | CNC(=O)c1cccc(-c2ccc3c(N4CCOC[C@@H]4C)nc(N4CCOC[C@@H]4C)nc3n2)c1 | 9.22% (active) and 7.13% (active) | 18.3% (inactive) and 1.73% (active) | -32.8% (active) and -40.5% (active) | 10.2% (inactive) and 8.05% (active) | 9.22% (active) and 6.58% (active) | 6.6% (active) and 7.98% (active) | -38.2% (active) and -49.8% (active) | -24.9% (active) and -51.8% (active) | 3.01% (active) and -1.67% (active) | -15.7% (active) and -26.3% (active)
9 | Fc1ccccc1Nc1n[nH]c(=S)s1 | 98.3% (inactive) | 103% (inactive) | 101% (inactive) | 104% (inactive) | 101% (inactive) | 106% (inactive) | 101% (inactive) | 95.3% (inactive) | 128% (inactive) | 102% (inactive)
10 | c1ccc(NCc2ccc3c(c2)OCO3)cc1 | 108% (inactive) and 93% (inactive) | 103% (inactive) and 104% (inactive) | 89.7% (inactive) and 95.8% (inactive) | 99% (inactive) | 99.3% (inactive) and 93.3% (inactive) | 96.1% (inactive) and 93.6% (inactive) | 100% (inactive) | 110% (inactive) and 100% (inactive) | 106% (inactive) and 98.9% (inactive) | 120% (inactive) and 105% (inactive)
11 | CC[N+](CC)(CC(=O)Nc1c(C)cccc1C)Cc1ccccc1 | 88.6% (inactive) and 104% (inactive) | 101% (inactive) and 102% (inactive) | 84.9% (inactive) and 101% (inactive) | 95.4% (inactive) and 96.8% (inactive) | 75.6% (inactive) and 97.9% (inactive) | 84.3% (inactive) and 97.2% (inactive) | 85.7% (inactive) and 98.7% (inactive) | 81.6% (inactive) and 93.2% (inactive) | 79% (inactive) and 98.3% (inactive) | 99.7% (inactive) and 103% (inactive)
12 | c1ccc2cc(C[n+]3ccn(Cc4ccc5ccccc5n4)c3)ccc2c1 | 96.3% (inactive) and 101% (inactive) | -30.7% (active) and 10.7% (inactive) | 18.9% (inactive) and 33.2% (inactive) | 13.3% (inactive) and 19.7% (inactive) | 12.4% (inactive) and 23% (inactive) | 4.09% (active) and 14.7% (inactive) | -87.6% (active) and -67.9% (active) | -1.09% (active) and 10.6% (inactive) | -30.6% (active) and 20.1% (inactive) | 8.97% (active) and 41.2% (inactive)
13 | N#C/C(=C1C=C/C(=N/O)C(Br)=C/1)c1ccccc1 | 23.1% (inactive) | 8.98% (active) | 23% (inactive) | 94.9% (inactive) | 26.5% (inactive) | 4.02% (active) | 53.6% (inactive) | 33.1% (inactive) | 1.02% (active) | 61.3% (inactive)
14 | COc1ccccc1/C=N\N=C(N/N=C/c1ccccc1OC)N/N=C/c1ccccc1OC | 55.9% (inactive) and 32.1% (inactive) | 23.7% (inactive) and 12.9% (inactive) | 86.7% (inactive) and 71.1% (inactive) | 59% (inactive) and 23.7% (inactive) | 39.3% (inactive) and 15.3% (inactive) | 41.2% (inactive) and 19.7% (inactive) | 69.8% (inactive) and -91.3% (active) | 55.5% (inactive) and 19.7% (inactive) | 28.6% (inactive) | 78.8% (inactive) and 64.5% (inactive)
15 | CN(C)CCC(=O)c1ccc(Cl)cc1 | 111% (inactive) and 116% (inactive) | 106% (inactive) and 100% (inactive) | 78.6% (inactive) and 114% (inactive) | 95% (inactive) and 109% (inactive) | 113% (inactive) and 111% (inactive) | 92.5% (inactive) and 103% (inactive) | 103% (inactive) and 112% (inactive) | 98.5% (inactive) and 101% (inactive) | 113% (inactive) and 92.2% (inactive) | 107% (inactive) and 115% (inactive)

Source: PubChem BioAssay (NCI)
